From article PMC4336329 (PLoS ONE, 2015)
About 14,000 (4.5%) of roughly 310,000 compounds showed an effect of 50% or more. Effects have a minus sign here. Many of the other results were omitted from the sample, so strong results are more common in it than they were.

target: human ether-à-go-go-related gene (hERG) potassium channel (human, UniProt Q12809); test: primary screen, population patch clamp on CHO cells stably expressing hERG; higher = less effect of the substance
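Note: peak tail current of the secondary pulse compared with the same well before compound.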

human ether-à-go-go-related gene (hERG) potassium channel, sequence (Q12809 whole entry, looked up): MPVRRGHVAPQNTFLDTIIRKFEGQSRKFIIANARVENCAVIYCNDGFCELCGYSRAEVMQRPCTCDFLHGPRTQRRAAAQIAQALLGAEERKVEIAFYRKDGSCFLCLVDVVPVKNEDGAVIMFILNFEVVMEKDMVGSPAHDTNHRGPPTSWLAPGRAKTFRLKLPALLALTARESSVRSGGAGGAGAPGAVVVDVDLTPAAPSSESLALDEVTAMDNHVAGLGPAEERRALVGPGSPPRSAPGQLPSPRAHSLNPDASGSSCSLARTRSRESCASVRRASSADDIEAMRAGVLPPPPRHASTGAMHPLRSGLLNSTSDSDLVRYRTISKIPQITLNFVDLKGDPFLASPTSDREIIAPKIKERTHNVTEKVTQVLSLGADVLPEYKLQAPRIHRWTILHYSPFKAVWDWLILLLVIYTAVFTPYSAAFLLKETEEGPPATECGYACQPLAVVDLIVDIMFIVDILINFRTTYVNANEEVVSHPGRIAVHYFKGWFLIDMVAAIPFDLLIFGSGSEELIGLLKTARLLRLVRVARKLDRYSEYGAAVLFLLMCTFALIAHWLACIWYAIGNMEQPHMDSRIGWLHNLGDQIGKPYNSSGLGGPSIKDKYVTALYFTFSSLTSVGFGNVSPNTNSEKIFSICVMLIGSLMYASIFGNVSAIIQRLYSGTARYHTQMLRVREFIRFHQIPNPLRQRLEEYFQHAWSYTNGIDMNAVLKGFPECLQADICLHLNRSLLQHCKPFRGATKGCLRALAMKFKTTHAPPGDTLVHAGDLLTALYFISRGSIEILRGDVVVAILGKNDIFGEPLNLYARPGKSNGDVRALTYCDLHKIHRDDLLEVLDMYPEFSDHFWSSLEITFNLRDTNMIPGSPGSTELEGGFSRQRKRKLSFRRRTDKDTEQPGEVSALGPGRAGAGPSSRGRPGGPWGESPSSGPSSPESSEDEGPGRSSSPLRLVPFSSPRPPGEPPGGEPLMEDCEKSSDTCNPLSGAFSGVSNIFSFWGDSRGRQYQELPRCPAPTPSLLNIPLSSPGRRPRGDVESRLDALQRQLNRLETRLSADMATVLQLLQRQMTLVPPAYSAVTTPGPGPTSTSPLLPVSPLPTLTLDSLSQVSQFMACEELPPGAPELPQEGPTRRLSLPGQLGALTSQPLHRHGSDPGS

Compound	hERG current change (%, negative = inhibition) at 10uM [%]
CCOC(=O)c1ccc(NC(=O)CSc2nc(=O)n3cccc(C)c3n2)cc1	-21.9
O=C(O)[C@@H](c1ccccc1)N1Cc2ccccc2C1=O	17.2
OCCC1CN(Cc2cccnc2)CCN1CCc1ccccc1 (stereo not shown)	-34.8
CCOc1ccc2nc(CN3CCN(Cc4ccsc4)C(CCO)C3)ccc2c1 (stereo not shown)	-47
O=C(CC1C(=O)NCCN1Cc1ccc(Cl)c(F)c1)NCC1CCOCC1 (stereo not shown)	9.07
CCOc1ccccc1N1CCN(C(=O)c2csc(C)c2CC)CC1	-8.41
O=C(Nc1ccc(Br)cc1)C1C2C=CC3(O2)C1C(=O)N(CCN1CCCCC1)C3C(=O)NC1CCCCC1 (stereo not shown)	-59.8
CCN(CC)CCSc1nc(O)c(Cc2ccccc2)c(=O)n1-c1ccccc1.Cl	15.8
O=C(Nc1ccc(Cl)c(C(F)(F)F)c1)NC1CC2CCCC(C1)N2C1CC1 (stereo not shown)	-10.1
Cc1c(Nc2c3ccccc3nc3ccccc23)c(=O)n(-c2ccccc2)n1C	-71
O=C(NC1CCCCC1)c1n[nH]c2c1CCCCC2	2.43
COc1ccc(-c2cc(C(=O)O)nc3ccc4ccccc4c23)cc1OC	12.6
Cc1oc(-c2ccc(Cl)cc2)nc1CN1CCCN(C(=O)c2ccco2)CC1	-72.4
COc1ccc(C(C)=O)cc1COC(=O)c1ccc(S(=O)(=O)N(C)C)cc1	-2.42
COc1ccc(C2=NN(C(C#N)c3ccc(OC)c(OC)c3)C(c3ccccc3)C2)cc1 (stereo not shown)	23.8
CC(=O)NS(=O)(=O)c1ccc(NC(=O)c2ccc(NC(=O)c3cccs3)cc2)cc1	2.48
O=C(NCc1ccc(Cl)cc1)c1ccc(CS(=O)Cc2cccc(Cl)c2)o1 (stereo not shown)	-53.5
Cc1occc1C(=O)N1CCN(C(=O)C2CCCO2)CC1 (stereo not shown)	-12.2
Cc1cc(C)cc(NC(=O)c2ccc(CSc3nnnn3C)cc2)c1	-24
O=C(NCCCN1CCOCC1)C(=O)NCC1OCCN1S(=O)(=O)c1ccc(F)cc1 (stereo not shown)	-10.2
Cc1cc(N2CCCCCC2)nc2ccccc12.O=C(O)C(=O)O	-56.1
O=C(CN1CCC(n2nnc3cc(F)ccc32)CC1)NC1CC1	-4.99

Compound	hERG current change (%, negative = inhibition) at 10uM [%]
Cc1c(C(=O)NCc2ccco2)oc2c(F)cccc12	1.08
Cc1onc(-c2ccccc2)c1CNS(=O)(=O)c1cccc(Cl)c1	-7.19
CCN(CC)c1ccc(NC(=O)CN2CCN(c3ccccc3F)CC2)cc1	-5.61
Brc1ccc(-c2c(-c3ccsc3)sc3ccccc23)cn1	14.1
CC1CN(C(=O)/C(C#N)=C2\N=C(NC(=O)c3ccc(F)cc3)c3ccccc32)CC(C)O1 (stereo not shown)	14.1
O=C(NC1CC1)C1CCN(c2nc3ccccc3s2)CC1	-5.63
Cc1c(CN2CCC(CO)(CCOc3ccccc3)CC2)c(=O)n(-c2ccccc2)n1C	-5.7
COc1ccccc1N1C(=O)CC(N2CCN(c3ccc([N+](=O)[O-])cc3)CC2)C1=O (stereo not shown)	-68.6
O=C(CN1CCN(Cc2ccc(Cl)cc2)C1=O)NCCCN1CCN(c2ccc(F)cc2)CC1	-81
CC(C)C(=O)Nc1cccc(C(=O)Nc2ccc(S(=O)(=O)Nc3nccs3)cc2)c1	8.32
O=C(NCCC1=CCCCC1)C1CCN(S(=O)(=O)c2cccs2)CC1	-29.2
CCCC(c1nnnn1CCc1ccccc1)N1CCN(C2CCCC2)CC1 (stereo not shown)	-48.9
CC(C)(C)c1ccc(OCC(=O)NCCN2CCCC2)cc1.Cl	-33.7
CC1(C)OC(=O)C(=NNc2ccccc2[N+](=O)[O-])C(=O)O1	24.3
CCCCNc1nc2c(c(=O)n(C)c(=O)n2C)n1CCC	9.61
O=C(CSc1nnc2ccc(-c3ccc(F)cc3)nn12)N1CCCC1	-13.5
CCOC(=O)c1ccc(N2CN(CC)CNC2=S)cc1	7.25
COc1cccc(CC2(CO)CCCN(Cc3ccc(C)s3)C2)c1 (stereo not shown)	-50.5
CCn1c(N2CCN(C(=O)C34CC5CC(CC(C5)C3)C4)CC2)nc2ccccc21	-37.9
CN1CCC(N(C)C(=S)Nc2ccc(F)cc2)CC1	21.3
Cc1cc(=O)oc2c(C)c(OC(C)C(=O)NC3CCN(Cc4ccccc4)CC3)ccc12 (stereo not shown)	-48.1
CSc1ccccc1C(=O)C1CCCN(Cc2ccn[nH]2)C1 (stereo not shown)	-8.34

Compound	hERG current change (%, negative = inhibition) at 10uM [%]
Cc1ccc(-n2cc(CNCCc3ncc(C)[nH]3)c(-c3ccc(F)cc3)n2)cc1	-47.4
Cc1ccc2nc(SCc3nc4c(cnn4-c4ccccc4)c(=O)[nH]3)[nH]c2c1	15.3
COc1ccc(-n2cnnc2SC(C)C(=O)Nc2cccc([N+](=O)[O-])c2)cc1 (stereo not shown)	-59.3
COc1ccccc1NC(=O)c1cc(C(=O)O)ccc1C(=O)O	20.4
COc1ccc(N2CCN(CC(O)COc3ccc4c(c3)CCC4)CC2)cc1.Cl (stereo not shown)	-48.3
CN1CCC(=NNC(=O)COc2ccc(Cl)cc2)CC1	17.4
CCO[C@H]1OC(C(=O)NCc2ccccc2)=C[C@@H](c2ccccc2)[C@@H]1CCCO	-19.6
Cc1ccccc1N1CCN(C2CCCN(C(=O)c3cc(C(C)C)[nH]n3)C2)CC1 (stereo not shown)	-61.2
Cc1ccc(C)c(C(=O)Nc2nc3ccccc3[nH]2)c1	25.9
CCOC(=O)c1ccc(NC(=O)c2cc(C)nn2-c2ccccc2)cc1	-7.01
Cc1c(C(=O)Nc2nnc(C(F)(F)F)s2)oc2ccccc12	13.1
O=C(NC1CCCN(CCc2ccccc2)C1)c1c(F)cccc1F (stereo not shown)	-46.2
Cc1c(NC(=O)COC(=O)c2cc3c4ccccc4n(C)c3s2)c(=O)n(-c2ccccc2)n1C	-11.8
O=c1[nH]cccc1-c1nc2cc(Cl)ccc2n1Cc1ccccc1	-12
Cc1ccc(/C=N/NC(=O)CN2CCN(Cc3ccccc3)CC2)o1	-11.7
O=C(CCc1nnc2n(Cc3ccccc3)c(=O)c3ccccc3n12)NCCN1CCOCC1	-1.06
C/C(CC(=O)Nc1ccc2c(c1)OCCO2)=N\NC(=O)Cc1ccccc1	-9.4
CC(c1nnnn1C(C)(C)C)N(Cc1cccnc1)Cc1ccccc1Cl (stereo not shown)	-52.3
Cc1ccc(OCc2cc(C(=O)NCc3cn4ccccc4n3)no2)cc1C	-38.7
Cc1cc(C(F)(F)F)c(C#N)c(SCC(=O)NC2CC2)n1	-4.11
O=[N+]([O-])c1ccc(Sc2nccn2Cc2ccccc2)c([N+](=O)[O-])c1	-57.9
Cc1cccc2sc(N(CCCN(C)C)C(=O)COc3ccc(Cl)cc3)nc12.Cl	-60.5

Compound	hERG current change (%, negative = inhibition) at 10uM [%]
O=C(c1ccc(F)cc1)N1CCC(c2ccccc2)C1 (stereo not shown)	2.75
COc1ccc(S(=O)(=O)Nc2ccccn2)cc1	13.8
Cc1ccc(C)c2c1N(Cc1ccccc1)C(=O)C21OCCO1	-21.8
O=C(CN1CCN(S(=O)(=O)c2ccccc2)CC1)Nc1ccccc1C(=O)c1ccccc1	-19.4
O=C(c1ccc2nc3ccc(Cl)cc3c(=O)n2c1)N1CCC2(CC1)OCCO2	-40.3
COc1ccc(CCNC(=O)CSCC(=O)Nc2ccccc2)cc1OC	17.8
CC(=O)Nc1ccc(S(=O)(=O)NCCc2c[nH]c3ccc(C)cc23)cc1	26.2
COc1ccc(/C=C/C(=O)c2ccc3c4c(cccc24)CC3)cc1OC	20.8
CCOc1ccccc1NC(=O)COc1ccc(S(=O)(=O)N2CCCC2)cc1	-4.32
Cc1cccc(CSc2nc3c(cc2C#N)CCC3)c1	13.7
C=C1CCN([C@@H](C)C(=O)NCc2ccc(OC)cc2)S(=O)(=O)c2ccccc21	-6.66
CC1(C)CC2CC(C)(CN2C(=O)COC(=O)Cn2[nH]c(=O)c3ccccc3c2=O)C1 (stereo not shown)	2.26
Cc1cc(N2CCOCC2)nc2ccc(NC(=S)NCc3ccc4c(c3)OCO4)cc12	-68.5
CCN1CCN(C(c2cccs2)C(C)NC(=O)c2ccccc2)CC1 (stereo not shown)	-1.79
COc1cc(CC(=O)Nc2nc(C)cs2)cc(OC)c1OC	5.84
CCOC(=O)c1c(CN2CCOCC2)oc2ccc(OC(C)=O)cc12	13.9
Cn1c(=O)c2c(nc(SCc3cccnc3)n2Cc2ccccc2)n(C)c1=O	-17.6
COc1ccc2cc(CCNC(=O)c3cccc([N+](=O)[O-])c3)c(=O)[nH]c2c1	-79.2
O=C(NCC(c1cccnc1)N1CCN(c2ccc(F)cc2)CC1)OCc1ccccc1 (stereo not shown)	-56.8
Cc1ccc(NC(=O)CN(C)C(=O)CSc2nc3ccccc3c(=O)n2Cc2ccco2)cc1	-71.1
Cc1cc(Cl)ccc1OCC(=O)NNC(=O)C1CCN(c2ncnc3sc(C)c(C)c23)CC1	5.64
Cc1ccc(CSc2nnc(-c3cccc(S(=O)(=O)N4CCOCC4)c3)n2CC(C)C)cc1	-29.5
